Reference: the supplement of paper PMC9334596
Values joined by “and” are separate entries in the source; they are usually repeats but may differ in a detail not shown here. Equal entries are not always repeated. Over roughly 5,300 compounds, “PER2::LUC luminescence relative to vehicle control” has its median near 0.96; the highest 2% begin near 1.3. For the sample, the highest values were picked, then their nearest neighbours and some compounds at random.

Tested on: mPer2Luc MEF
Assay: PER2::LUC luminescence relative to vehicle control (fold of vehicle); higher = higher PER2::LUC reporter signal
Details: 10 µM
Method in brief: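 Compounds from commercial libraries were added at 10 μM to 384-well plates seeded 48 h earlier with ~3000 mPer2Luc mouse embryonic fibroblasts per well. The cells were kept in DMEM with 10% FBS at 37 °C and 5% CO2. Luminescence was read with ONE-Glo 24 h and 30 h after treatment, then an alamarBlue viability assay was run. Values are PER2::LUC luminescence relative to vehicle control, as fold change.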

SMILES | PER2::LUC luminescence (time after treatment 24 h) | PER2::LUC luminescence (time after treatment 30 h)
O=C(/C=C/c1ccc(O)c(O)c1)O[C@@H]1C[C@](O)(C(=O)O)C[C@@H](O)[C@H]1O | 1.8 | 1.28
CC(=O)N[C@H]1[C@H]([C@H](O)[C@H](O)CO)OC(O)(C(=O)O)C[C@@H]1O (stereo partly specified) | 1.03 | 0.921
Cc1cc(=O)oc2cc(O)ccc12 | 1.01 and 1.08 and 0.784 | 0.94 and 0.807 and 0.997
C[C@H]1COC2(CCN(c3nc(=O)c4cc(C(F)(F)F)cc([N+](=O)[O-])c4s3)CC2)O1 (racemic) | 1.32 | 1.39
CC(C)C1=CC2=CC[C@@H]3[C@](C)(CCC[C@@]3(C)C(=O)O)[C@H]2CC1 | 1.34 | 1.15
CCOc1ccc(C(Nc2ccccn2)c2ccc3ccc(C)nc3c2O)cc1C (stereo unspecified) | 1.13 | 1.13
CC(=O)Oc1ccccc1C(=O)Nc1ncc([N+](=O)[O-])s1 | 0.826 | 1.16
CNCc1ccc(C)c(NC(=O)c2ccc(Nc3nc(-c4ccccc4)c4ccccc4n3)cc2)c1 | 0.439 | 0.475
COc1ccc2c(c1)C[C@H](C(=O)Nc1ccc(-c3cn[nH]c3)cc1OCCN(C)C)CO2 | 0.472 | 0.452
COc1cc(O)c(C(=O)/C=C/c2ccc(OC)c(O)c2)c(OC)c1 | 1.08 | 1
COc1cccc(NCC(O)Cn2c3ccc(Br)cc3c3cc(Br)ccc32)c1 (stereo in doubt) | 0.88 | 0.955
COc1ccc(SC(=O)N[C@@H](CCC(=O)O)C(=O)O)cc1 | 0.852 | 0.909
CC(C(=O)Nc1cc(C#N)ccc1CCCC(=O)O)c1ccc(F)c2ccccc12 (stereo unspecified) | 1.06 | 1.03
CC(C)[C@H](CO)Nc1nc(Sc2cccc(N)c2)c2ncn(C(C)C)c2n1 | 0.582 | 0.686
C[C@@H]1O[C@@H](OC[C@H]2O[C@@H](OCCc3ccc(O)c(O)c3)[C@H](O)[C@@H](O[C@@H]3O[C@@H](C)[C@H](O)[C@@H](O)[C@H]3O)[C@@H]2OC(=O)/C=C/c2ccc(O)c(O)c2)[C@H](O)[C@H](O)[C@H]1O | 1.09 | 0.982
COc1cc(NC(=O)c2ccccn2)ccc1Cl | 1.13 | 1.38
CCCC(C(=O)O)c1c(C)nc2ccc(Cl)cc2c1-c1ccccc1 (stereo unspecified) | 1.02 | 0.957
OCc1cc2c(cn1)[nH]c1ccccc12 | 0.851 | 0.873
CC(Oc1ccc(Oc2cnc3ccc(Cl)cc3n2)cc1)C(=O)O (stereo unspecified) | 1.14 | 1.05
c1ccc2[nH]ncc2c1 | 0.963 | 0.985
CCN1CCN(Cc2ccc(NC(=O)Nc3ccc(Oc4cc(NC)ncn4)cc3)cc2C(F)(F)F)CC1 | 0.107 | 0.14
O=C(c1ccc2c(c1)OCO2)N1CCCCC1 | 1 | 0.843
NCCCCCCCCCCNCCCN | 0.962 | 0.892
O=C1OC(C=Cc2ccccc2)=NC1=Cc1cccnc1 | 1.03 | 1.05
CNc1ncnc2c1ncn2[C@@H]1O[C@H](CO)[C@@H](O)[C@H]1O | 0.974 | 1.04
CN1C(=O)C(Cc2c[nH]c3ccccc23)NC1=S (stereo unspecified) | 1.15 | 1.36

SMILES | PER2::LUC luminescence (time after treatment 24 h) | PER2::LUC luminescence (time after treatment 30 h)
CC(C)c1cc2c(cc1S(=O)(=O)O)[C@@]1(C)CCC[C@@](C)(C(=O)O)[C@@H]1CC2 | 1.03 | 1
NC(=O)c1ncn(C2OC(COP(=O)(O)O)C(O)C2O)c1N (stereo unspecified) | 1.36 | 1.3
CO[C@@H]1[C@@H](O[C@@H]2O[C@H](C)[C@@H](O[C@H]3C[C@@](C)(O)[C@@H](OC(=O)CC(C)C)[C@H](C)O3)[C@H](N(C)C)[C@H]2O)[C@@H](CC=O)C[C@@H](C)[C@@H](O)/C=C/C=C/C[C@@H](C)OC(=O)C[C@H]1O | 0.929 | 1.07
Cc1cc(C)c(/C=C2\C(=O)Nc3ccc(Cl)cc32)[nH]1 | 1.06 | 1.02
CC(=O)OC1CCC2(C)C(=CCC3C2CCC2(C)C(C(C)CCCC(C)C)CCC32)C1 (stereo unspecified) | 1.04 | 0.938
CN1CC(=O)N=C1NC(=O)Nc1cccc(Cl)c1 | 0.949 | 1.1
CC[C@H](C)[C@H]1O[C@]2(C=C[C@@H]1C)C[C@@H]1C[C@@H](C/C=C(\C)[C@@H](O[C@H]3C[C@H](OC)[C@@H](O[C@H]4C[C@H](OC)[C@@H](O)[C@H](C)O4)[C@H](C)O3)[C@@H](C)/C=C/C=C3\CO[C@@H]4[C@H](OC)C(C)=C[C@@H](C(=O)O1)[C@]34O)O2 | 0.767 | 0.843
CCCC[C@@H](C)/C=C(C)/C=C(\C)C(=O)NC1=C[C@@](O)(/C=C/C=C/C=C/C(=O)NC2=C(O)CCC2=O)[C@@H]2O[C@@H]2C1=O | 0.951 | 0.934
COc1ccc(CNC(=O)Nc2ncc([N+](=O)[O-])s2)cc1 | 1.35 | 1.27
O=c1cc(-c2ccccc2)oc2cc(O)c(O)c(O)c12 | 1.13 | 1.1
COc1ncnc(NS(=O)(=O)c2ccc(N)cc2)c1OC | 0.986 | 0.84
CCCCc1ccc(NC(C)=O)c(C)c1 | 1.1 | 1.05
COc1cc(O)c(C(=O)/C=C/c2ccc(O)c(OC)c2)c(OC)c1 | 0.871 | 0.855
N#Cc1cccc2sc(C(=O)N=C(N)N)cc12 | 1.02 | 1.08
O=C(O)CC1CCC(c2ccc(-c3ccc4nc(C(=O)NCc5ccc(OC(F)(F)F)cc5)cn4c3)cc2)CC1 (stereo unspecified) | 1 | 1.1
C[C@H](CCC(=O)NCCC[N+](C)(C)CCCS(=O)(=O)[O-])[C@H]1CC[C@H]2[C@@H]3[C@H](O)C[C@@H]4C[C@H](O)CC[C@]4(C)[C@H]3C[C@H](O)[C@]12C | 1.06 | 0.883
O=C(CCCCCCCCCCCCC1CCCC1)Nc1ccc(S(=O)(=O)c2ccc(NC(=O)CCCCCCCCCCCCC3CCCC3)cc2)cc1 | 1.06 | 1.02
Cc1cccc(/C=C/c2ccccc2)n1 | 1.35 | 1.16
Cc1nnc(-c2sc(NC(=O)[C@H](C(C)C)n3c(=O)[nH]c4ccccc4c3=O)nc2C)o1 | 1.04 | 0.956
O=c1c(O)c(-c2ccc(O)cc2O)oc2cc(O)cc(O)c12 | 0.955 | 0.963
COc1cc(O)c2c(=O)cc(-c3ccc(O)cc3)oc2c1 | 1.21 | 1.32
CCCCCCCCCCCCCCCCCC(=O)OC(CC(=O)O)C[N+](C)(C)C (racemic) | 0.909 | 0.786
Nn1cc(Br)c(=O)[nH]c1=O | 0.972 | 0.954
O=C(O)/C=C/c1ccc(O)c(O)c1 | 0.886 | 0.894
NC1CCN(O)C1=O (single isomer, unassigned; (-)) | 1.08 | 1.01
COc1ccc(C(OCCN2CCC[C@H](C(=O)O)C2)(c2ccc(OC)cc2)c2ccc(OC)cc2)cc1 | 0.855 | 1.04

SMILES | PER2::LUC luminescence (time after treatment 24 h) | PER2::LUC luminescence (time after treatment 30 h)
CC(C)(C)c1nc2c3cc[nH]c(=O)c3c3cc(F)ccc3c2[nH]1 | 0.802 | 0.906
CCCCNc1ccc(C(=O)OCCOCCOCCOCCOCCOCCOCCOCCOCCOC)cc1 | 1.07 | 0.94
C[C@H]1CC[C@@H](C(C)(C)O)CC2=C1CC[C@@H]2C | 1.46 | 1.05
NS(=O)(=O)c1ccc(C(=O)O)cc1 | 0.746 | 1.06
NCCc1c[nH]cn1 | 0.832 and 0.572 | 0.983 and 0.838
O=C(O)c1cccc(-c2noc(-c3ccccc3F)n2)c1 | 1.69 | 2.11
CCNCCNC(=O)c1c(C)[nH]c(/C=C2\C(=O)Nc3ccc(F)cc32)c1C | 0.42 | 0.619
O=c1c(N=Nc2ccc(CS(=O)(=O)O)cc2)c(-c2ccc(C[N+](=O)[O-])cc2)[nH]n1-c1ccccc1 | 1.09 | 1.08
O=C(OCc1ccccc1)c1ccccc1 | 1.05 | 1.03
OC[C@H]1O[C@H](O[C@H]2C(O)[C@@H](O)[C@@H](OC[C@H]3O[C@@H]4O[C@H]5[C@H](O)[C@@H](O)[C@@H](O[C@H]6[C@H](O)[C@@H](O)[C@@H](O[C@H]7[C@H](O)[C@@H](O)[C@@H](O[C@H]8[C@H](O)[C@@H](O)[C@@H](O[C@H]9[C@H](O)[C@@H](O)[C@@H](O[C@H]%10[C@H](O)[C@@H](O)[C@@H](O[C@H]3[C@H](O)[C@H]4O)O[C@@H]%10CO)O[C@@H]9CO)O[C@@H]8CO)O[C@@H]7CO)O[C@@H]6CO)O[C@@H]5CO)O[C@@H]2CO)[C@H](O)[C@@H](O)[C@@H]1O (stereo partly specified) | 1.08 | 1.06
COc1cc2ccc(=O)oc2cc1O | 1.02 | 1.04
CNC(=O)[C@H]1O[C@@H](n2cnc3c(N)ncnc32)[C@H](O)[C@@H]1O | 1.11 | 1.03
COc1ccc(-c2cc(=O)c3ccc(O)cc3o2)cc1 | 1.19 | 1.23
CC(Nc1ccc(-c2nn[nH]n2)cc1)C(=O)O (racemic) | 0.971 | 0.96
CCCCOC(=O)OCCCC | 1 | 1.02
COc1cccc(OC)c1C(=O)N[C@@H]1C(=O)N2[C@@H]1SC(C)(C)[C@@H]2C(=O)O | 0.867 | 0.823
O=C1CN(/N=C/C=C/c2ccc([N+](=O)[O-])o2)C(=O)N1 | 1.04 | 1.01
Cc1ccc(NC(=O)c2cccc(N(C)C)c2)cc1NC(=O)c1ccc(O)cc1 | 1.1 | 1.56
O=c1c(-c2ccc(O)cc2)coc2cc(O[C@@H]3O[C@H](CO)[C@@H](O)[C@H](O)[C@H]3O)cc(O)c12 | 1.3 | 1.32
COc1ccc(-c2c(O)c3c(OC)c4c(cc3oc2=O)OC(C)(C)C=C4)cc1 | 1.5 | 1.46
O=c1ncccn1[C@@H]1O[C@H](CO)[C@@H](O)[C@H]1O | 0.999 | 1.07
CC1=C(/C=C/C(C)=C/C=C/C(C)=C/C(=O)O)C(C)(C)CCC1O (stereo unspecified) | 0.928 | 1.06
COc1ccc2cc(CCC(C)=O)ccc2c1 | 1.75 | 1.7
O=C1C[C@@H](c2ccccc2)Oc2cc(O)cc(O)c21 | 1.07 | 1.08
COc1ccc2c(c1)OC/C(=C\c1ccc(OC)c(O)c1)C2=O | 0.879 | 0.794
COc1ccc(-c2cc(=O)c3c(OC)c(OC)c(OC)c(OC)c3o2)cc1OC | 0.626 | 0.784
